HT1080NT lethal – qHTS for induction of synthetic lethality in tumor cells producing 2HG: qHTS for the HT-1080-NT fibrosarcoma cell line | hit rate 1.6% among 360,000 | HT-1080-NT fibrosarcoma viability, CellTiter-Glo ATP luminescence, 48 h | AID 686970, 2013 | Potency, µM (highest dose often 46.1 µM), usual class: cytotoxic;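 also: NT is the 2HG producing partner of a matched IDH1 knockdown line; nearly all actives have a fitted effect of over 55% in size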
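HT-1080-NT; 750 cells/well; 5% FBS RPMI; 48 h compound, 37 degrees C; CellTiter-Glo luminescence; curve fitting and curve-class assignment.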
DT40 TDP1 CPT – qHTS for Inhibitors of human tyrosyl-DNA phosphodiesterase 1 (TDP1): qHTS in cells in presence of CPT; chicken DT40 Tdp1-/-;hTDP1 cells + 20 nM CPT, ATP luminescence, 48 h; Potency, µM (highest dose often 46.2 µM), most hits filed as inhibitors; hit rate 12% among 420,000; also: nearly all actives have a fitted effect of over 55% in size
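Chicken DT40 Tdp1-/- cells stably complemented with human TDP1 were seeded at 400 cells/well in medium containing 20 nM camptothecin, exposed to pin-transferred compounds, and grown at 37 °C for at least 48 hr. Viability was read as ATP luminescence.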
TDP1 cell noCPT – qHTS for Inhibitors of human tyrosyl-DNA phosphodiesterase 1 (TDP1): qHTS in cells in absence of CPT | DT40 Tdp1-/- hTDP1 cells, no CPT, ATP luminescence, 48 h | Potency, µM (titrated, usually from 46.2 µM), actives largely listed as inhibitors | hit rate 15% among 420,000; also: nearly all actives have a fitted effect of over 55% in size
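Growth of hTDP1-complemented DT40 Tdp1-knockout cells is measured by ATP luminescence after at least 48 hr compound exposure at 37 °C, with DMSO substituting for the 20 nM CPT used in the parallel screen.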
IL1B secr inh – qHTS for Inhibitors of Inflammasome Signaling: IL-1-beta AlphaLISA Primary Screen; activity change, % at 57.5 µM; hit rate 4.7% among 360,000; THP-1 LPS/ATP IL-1B secretion, AlphaLISA, 16 h; active compounds read low; in the data active = activity change below about -50%; inconclusive = mostly about -30% to -49%
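THP-1 cells pretreated 1 hr with compounds (up to 57.5 uM final), then stimulated with LPS (250 ng/mL final) plus ATP (1.25 mM final); secreted IL-1B measured by AlphaLISA after 16 hr, decreased signal indicating inhibition.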
HT1080 IDH1KD tx – qHTS for induction of synthetic lethality in tumor cells producing 2HG: qHTS for the HT-1080-IDH1KD cell line; hit rate 2% among 360,000; Potency, µM (doses to about 46.1 µM), most hits filed as cytotoxic; HT-1080 IDH1 knockdown viability, ATP luminescence, 48 h
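After a 2 h attachment period, IDH1KD HT-1080 cells took pin-transferred compound for 48 h at 37 °C; ATP-based luminescence after 10 min room-temperature reagent incubation reported viability.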
Numbers stand for hits; n = inactive; u = inconclusive; x = no result shown; ! = not active in a repeat; [ ] = remark or other dose. A selection: hits, their analogues and other compounds. The true share with any hit is near 19%. Unless noted, calls follow the shape of the dose curve; as a rule, active = well fitted curve in the direction sought with a large enough effect; inconclusive = small, poorly fitted or top-dose-only effect, or another doubt; inactive = no such curve, though single readings can be large; an effect the other way counts as inactive or inconclusive.

SMILES	HT1080NT lethal	DT40 TDP1 CPT	TDP1 cell noCPT	IL1B secr inh	HT1080 IDH1KD tx
COc1ccccc1NS(=O)(=O)c1ccc(N/N=C/c2ccccc2OCC(=O)O)c([N+](=O)[O-])c1	n	n	n	n	n
COc1ccc(-c2cc(=O)c3ccccc3o2)cc1OC	x	u	15µM	x	x
COc1cc(NC(=O)c2noc3c2CCc2ccccc2-3)cc(OC)c1OC	x	7.3µM	16µM	x	x
COc1cccc(CNc2ccc(S(=O)(=O)N3CCCC3)cn2)c1	n	u	u	n	n
Cn1c(=O)c(=O)n(C)c2cc(NC(=O)c3cccc(F)c3)c(Cl)cc21	x	n	n	x	x
Cc1nc([N+](=O)[O-])c(C(=O)OCc2ccccc2C#N)n1C	n	n	n	n	n
CCOC(=O)C1=C(O)c2ccccc2C(=O)/C1=C\c1ccc(C)cc1	u	5.8µM	5.8µM	n	18µM
O=C1CC(N2CCN(Cc3ccc(Cl)cc3)CC2)C(=O)N1CCc1ccccc1 (stereo unspecified)	n	15µM	18µM	n	n
CN(CC(=O)Nc1c(Cl)cccc1Cl)C(=O)c1cccn1C	n	n	n	n	n
NC(=S)N/N=C/c1cccnc1	x	n	n	x	x
CC(=O)O[C@]1(C(C)=O)CC[C@H]2[C@@H]3C[C@H](C)C4=CC(=O)CC[C@]4(C)[C@H]3CC[C@@]21C	u	18µM	16µM!	u	u
CCOC(=O)Cc1csc(NC(=O)c2ccc(C)o2)n1	n	n	n	n	n
CCCCn1c(N)c(N(C(=O)CSc2nncn2-c2ccccc2C)C2CCCC2)c(=O)[nH]c1=O	n	n	n	n	n
COc1ccc(CCNC(=O)c2cnc3sc(N4CCCC4)nn3c2=O)cc1OC	x	u	23.1µM	x	x
O=C(CCCc1c[nH]c2ccccc12)Nc1ccc2ccccc2c1	n	n	n	-85.2	n
CCSc1nnc(NC(=O)CSc2nnc(-c3c[nH]c4ccccc34)n2CC)s1	n	n	n	n	n
CCOC(=O)C(=CNNc1ccccc1)C(=O)OCC	n	4.6µM	16µM	n	n
Cc1cccc(N=Cc2[nH]c3ccc(Br)c(Cl)c3c2O)c1	u	26µM	u	n	n
COc1ccc(NCc2cc3cc4c(cc3n(CC(=O)Nc3ccc(F)cc3F)c2=O)OCO4)cc1	x	6.5µM	15µM	x	x
COc1ccc(CCNc2nc3cc(OC)c(OC)cc3c3nc(-c4ccccc4)nn23)cc1OC	x	5.8µM	2.9µM	x	x
C=C1CCC[C@]2(C)C[C@H]3OC(=O)C(CNC(CC)CO)[C@H]3CC12 (stereo partly specified)	u	u	18.4µM	-97.7	20.6µM
O=C(NCCCO)C(=O)c1c(-c2ccccc2)cc2ccccn12	n	n	n	n	n
CC(C)N=C1NN=C(c2ccc(F)cc2)CS1	n	18µM	23µM	n	n
CCN(CC)CCOC(=O)c1ccc(NC(=O)Cn2ncc3c([nH]c4ccc(C)cc43)c2=O)cc1	x	4.1µM	3.3µM	x	x
CC1CCN(S(=O)(=O)c2ccc(N3CCCCS3(=O)=O)cc2)CC1	x	n	u	x	x
O=C(COc1ccccc1)Nc1c2c(nn1-c1ccccc1)CS(=O)C2 (stereo unspecified)	n	n	n	n	n
CCc1cccc2c(C(=O)C(NCCOC)c3ccccc3)c[nH]c12 (stereo unspecified)	u	u	12µM	n	n
Cc1ccc(N2C(=O)CC(Sc3ncn[nH]3)C2=O)cc1C (stereo unspecified)	n	4.6µM	5.2µM	n	n

Screening results: PubChem BioAssay, National Center for Advancing Translational Sciences (NCATS)
